High-throughput results (PubChem)
Shown are actives, neighbours in structure and some others; about 19% of the full set was active somewhere.
IL-1B inflam inh = blocks inflammasome-driven IL-1 beta release; THP-1 LPS/ATP IL-1B secretion, AlphaLISA, 16 h; active compounds read low; hit rate 4.7% among 360,000; activity change, % at 57.5 µM; in the data active = activity change below about -50%; inconclusive = mostly about -30% to -49%
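THP-1 cells pretreated 1 hr with compounds (up to 57.5 uM final), then stimulated with LPS (250 ng/mL final) plus ATP (1.25 mM final); secreted IL-1B measured by AlphaLISA after 16 hr, decreased signal indicating inhibition.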
HT1080 IDH1KD tx = kills HT-1080 cells with IDH1 knockdown | HT-1080 IDH1 knockdown viability, ATP luminescence, 48 h | Potency, µM (series often up to 46.1 µM), usual class: cytotoxic | hit rate 2% among 360,000
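Luminescent ATP read-out (CellTiter-Glo, 10 min at room temperature) after 48 h compound exposure at 37 °C gave viability of IDH1-knockdown HT-1080 cells. Activity was normalised to DMSO and cell-free wells, then fitted as concentration-response curves.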
HT1080NT lethal = kills 2HG-producing HT-1080-NT fibrosarcoma cells | hit rate 1.6% among 360,000 | HT-1080-NT fibrosarcoma viability, CellTiter-Glo ATP luminescence, 48 h | AID 686970 | Potency, µM (highest dose often 46.1 µM), usual class: cytotoxic;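 note: NT is the 2HG producing partner of a matched IDH1 knockdown line; nearly all actives have a fitted effect of over 55% in size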
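Fibrosarcoma NT cells, 750 per well in 5% FBS RPMI, were exposed to compound for 48 hours. Viability: CellTiter-Glo luminescence.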
DT40 TDP1 no CPT = qHTS for Inhibitors of human tyrosyl-DNA phosphodiesterase 1 (TDP1): qHTS in cells in absence of CPT | Potency, µM (doses to about 46.2 µM), usual class: inhibitors | AID 686978, 2013 | DT40 Tdp1-/- hTDP1 cells, no CPT, ATP luminescence, 48 h | hit rate 15% among 420,000; note: nearly all actives have a fitted effect of over 55% in size
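Growth kinetics read by CellTiter-Glo luminescence after ≥48 hr at 37 °C. Cells: DT40 Tdp1-/- stably carrying human TDP1, 400 per well, compound exposure in the absence of CPT (DMSO vehicle).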
DT40 TDP1 CPT = DT40-hTDP1 cell growth loss with CPT. hit rate 12% among 420,000. Potency, µM (titrated, usually from 46.2 µM), most hits filed as inhibitors. chicken DT40 Tdp1-/-;hTDP1 cells + 20 nM CPT, ATP luminescence, 48 h; note: nearly all actives have a fitted effect of over 55% in size
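Chicken DT40 Tdp1-/- cells stably complemented with human TDP1 were seeded at 400 cells/well in medium containing 20 nM camptothecin, exposed to pin-transferred compounds, and grown at 37 °C for at least 48 hr. Viability was read as ATP luminescence.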
Numbers stand for hits; 0 = inactive; ? = inconclusive; - = not tested or not shown; [ ] = dose if it differs, or a comment. Unless noted, calls come from the whole dose curve; as a rule, active = well fitted curve in the direction sought with a large enough effect; inconclusive = small, poorly fitted or top-dose-only effect, or another doubt; inactive = no such curve, though single readings can be large; an effect the other way counts as inactive or inconclusive.

SMILES | IL-1B inflam inh | HT1080 IDH1KD tx | HT1080NT lethal | DT40 TDP1 no CPT | DT40 TDP1 CPT
CCn1cc(C(=O)NCCc2ccccc2)c(=O)c2cc(S(=O)(=O)N3CCOCC3)ccc21 | - | - | - | 0 | 0
CCN1CCN(CCCNC(=O)c2ccc3c(c2)NC(=O)/C(=C\c2cccc(C)c2)S3)CC1 | -87 | 0 | ? | ? | 16µM
CCOc1ccc(NC(=O)N2CC=C(c3c[nH]c4ccccc34)CC2)cc1 | - | - | - | 2.3µM | 3.7µM
O=C(CCC1CCCCC1)NC1CCCCC1 | 0 | 0 | 0 | 0 | 0
O=C(NC(Cc1ccccc1)C(=O)O)/C(=C/c1cccc([N+](=O)[O-])c1)NC(=O)c1cccc(Br)c1 (stereo unspecified) | 0 | 0 | 0 | 0 | 0
Cc1c(-c2ccccc2)nc(-c2ccccc2)[nH]c1=O | 0 | 0 | 0 | 0 | 0
O=C(c1cc(-c2ccccn2)nc2c(Cl)cccc12)N1CCN(S(=O)(=O)c2ccccc2)CC1 | 0 | 0 | 0 | 20.6µM | ?
CCOc1ccc(S(=O)(=O)N2CCC(c3ccncc3)CC2)cc1 | - | - | - | ? | 12µM
Cc1nc(NC(=O)CN2CCN(c3cccc(Cl)c3)CC2)sc1C(=O)N(C)C | 0 | 0 | 0 | 0 | 0
O=c1c2sc3ccccc3c2n(Cc2ccc(F)cc2)c(=O)n1Cc1ccccc1 | - | - | - | 0 | 0
CCOC(=O)c1cc(NC(=O)N2CCCCC2)c(C)nc1C | 0 | 0 | 0 | 0 | 0
CCNc1ccc(C(=O)OCC)cc1NC(=O)c1cccc(S(=O)(=O)N(C)c2ccccc2)c1 | 0 | 0 | 0 | 4.61µM | 16.4µM
Cc1ccc(Nc2c(-c3ccc(C)o3)nc3ccccn23)cc1 | - | 0 | 0 | 13µM | ?
CNc1snc(C)c1C(=O)OCC(=O)Nc1ccc(C)cc1F | 0 | 0 | 0 | 10.3µM | ?
Cc1ccc(OCCC(=O)N(CCC(C)C)c2c(N)n(Cc3ccccc3)c(=O)[nH]c2=O)cc1 | 0 | 0 | 0 | 21µM | 0
Cc1cccc2nc(CSc3nc4[nH]ncc4c(=O)n3-c3ccccc3Cl)cc(=O)n12 | 0 | 0 | 0 | 21µM | 15µM
COc1ccc(C2Oc3ccccc3C3=C2C(c2cccs2)n2ncnc2N3)cc1 (stereo unspecified) | 0 | 8.2µM | ? | 23µM | 21µM
CCc1cccc(C)c1NC(=O)CN1C(=O)NC(CCc2ccccc2)C1=O (stereo unspecified) | 0 | 0 | 0 | 0 | 0
Cc1ccc(C(=O)O/N=C(\N)c2ccccn2)c(Cl)c1 | 0 | ? | 16µM | ? | ?
CC(C)Nc1nc(-c2ccccc2CO)c2sccc2n1 | 0 | 0 | 0 | 0 | ?
Cc1ccc(C(c2nnnn2CC2CCCO2)N2CCN(c3cccc(C)c3C)CC2)cc1 (stereo unspecified) | 0 | 0 | 0 | 23µM | ?
Cc1cc(O)ccc1Nc1nc(-c2cccnc2)cs1 | 0 | ? | 0 | 0 | 0
Cc1ccc(S(=O)(=O)NCC(c2cccnc2)N2CCc3ccccc32)cc1 (stereo unspecified) | 0 | 0 | 0 | ? | ?
CCC1(CC)C(=O)C2=C3C1[C@H](C(=O)OC)CC(C(=O)OC)C[C@H]3[C@H]1C(=O)N(c3ccccc3)C(=O)[C@H]1[C@H]2C (stereo partly specified) | 0 | 0 | 0 | 0 | 0
CCOC(=O)N1CCC(Nc2c(-c3ccccc3)c(=O)c2=O)CC1 | 0 | 0 | 0 | 23µM | ?
SMILES | IL-1B inflam inh | HT1080 IDH1KD tx | HT1080NT lethal | DT40 TDP1 no CPT | DT40 TDP1 CPT
NC(=S)N=Nc1c(O)n(CCCl)c2ccccc12 | 0 | 0 | 0 | 2.6µM | 13µM
CC(C)(C)C1CCC(C(=O)Nc2nccs2)CC1 (stereo unspecified) | 0 | 0 | 0 | 23µM | ?
Nc1cc(-c2ccccc2)ccc1O | 0 | - | - | ? | 0
CC(=O)NC1=C(C#N)C(c2ccccc2)c2c(ccc3ccccc23)O1 (stereo unspecified) | 0 | 14.6µM | ? | 7.31µM | 8.2µM
CC(C)Cc1nn2c(=O)cc(COC(=O)c3cccc(NC(=O)c4ccccc4)c3)nc2s1 | - | - | - | 0 | 0
Cc1cc(C)cc(N(CC(=O)NCCc2ccc(Cl)cc2)S(=O)(=O)c2c(C)noc2C)c1 | - | - | - | 0 | 0
O=C(CCN1CCC(c2cccs2)=N1)c1cccs1 | 0 | 0 | 0 | 5.17µM | 5.8µM
Cc1cc(C)c(S(=O)(=O)N2CCCC(C(=O)NCc3cccnc3)C2)c(C)c1 (stereo unspecified) | 0 | 0 | 0 | 20.6µM | 16.4µM
Cc1cc(=O)oc2cc(O)cc(OCc3ccccc3)c12 | 0 | 0 | 0 | 16µM | ?
Cc1ccccc1-n1c(SCc2cc(=O)n3ccccc3n2)nc2[nH]ncc2c1=O | 0 | 0 | 0 | 0 | ?
Cc1noc(C)c1-c1nc(NCc2cccs2)c2ccccc2n1 | - | - | - | 23µM | ?
COc1cc(C)nc(-n2nc(C)cc2OC)n1 | 0 | 0 | 0 | 0 | 0
C[C@H](CO)N1C[C@H](C)[C@@H](CN(C)Cc2ccccc2)Oc2c(NC(=O)C3CC3)cccc2C1=O | 0 | 0 | 0 | ? | ?
COc1cc(OC)c(OC)cc1/C=C/c1nc2cc3ccccc3cc2c(=O)n1-c1ccc(F)cc1F | - | - | - | 8.2µM | 12µM
O=c1[nH]c2ccc(Cl)cc2c(-c2ccccc2)c1SC(=S)N1CCOCC1 | ? | ? | 16.4µM | ? | ?
Cc1ccc2ncnc(NCCCCCC(=O)O)c2c1 | 0 | 0 | 0 | 0 | 0
O=S(=O)(c1ccccc1)N1CCN(Cc2nnc(-c3ccccc3)o2)CC1 | 0 | 0 | 0 | ? | 0
CC(=O)N1CCN(C(=O)CNc2cc(C(F)(F)F)ccc2OCC(F)(F)F)CC1 | -57 | 0 | 0 | 0 | 0
NC(=S)N=Nc1c(O)n(CC(=O)Nc2ccccc2)c2ccccc12 | 0 | ? | ? | 0 | 0
Nc1nonc1-c1nc2ccccc2n1Cc1ccc(Cl)cc1 | 0 | 0 | 0 | 0 | 0
C[C@@H]1CCCCO[C@@H](CN(C)CC2CCCCC2)[C@@H](C)CN([C@H](C)CO)C(=O)c2cc(NS(=O)(=O)c3ccc(Cl)cc3)ccc2O1 | ? | ? | 16.4µM | 13µM | 16.4µM
S=C(NCc1ccccn1)Nc1ccccc1 | 0 | 0 | 0 | 0 | 0
O=C(NC(=S)Nc1ccccc1N1CCCCC1)c1ccco1 | 0 | 0 | 0 | ? | 15µM
COc1ccc(CCN(C)CCCC(C#N)(c2cc(OC)c(OC)c(OC)c2)C(C)C)cc1OC (stereo unspecified) | 0 | 0 | 0 | 21µM | ?
COc1ccc(Cl)cc1NC(=O)CC1S/C(=N/N=C2CCCCCC2)NC1=O (stereo unspecified) | 0 | 0 | 0 | ? | ?
CC1=C(C(=O)N(C(C)C)C(C)C)CC(CC(=O)NCCCCc2ccccc2)C(=O)N1Cc1ccc(F)cc1 (stereo unspecified) | -56 | ? | ? | ? | ?
Cc1ccc(C(=O)NCc2ccco2)cc1S(=O)(=O)N1CCCC1 | 0 | 0 | 0 | 0 | ?
O=C(c1cc(-c2ccncc2)nc2ccc(Br)cc12)N1CCN(c2ccccn2)CC1 | 0 | 0[9.24 µM] | 0 | 11.6µM | ?
